# Test results published in PubChem BioAssay (Tox21).
# “And” between values parts separate entries of the source, which are not always exact repeats. Identical values can stand only once. Unmarked numbers belong to inactive results. Records with an inconclusive call do not appear. Where a call stands in place of a potency, no number is given. The source made the active and inactive calls. Unless noted, calls follow the shape of the dose curve; as a rule, active = well fitted curve in the direction sought with a large enough effect in the repeat runs; inconclusive = weak or mixed curves; inactive = no such curve, though single readings can be large; an effect the other way counts as inactive or inconclusive.
# Key:
# [1] = qHTS assay for small molecule agonists of the p53 signaling pathway (AID 651631; calls by dose curve; also: nearly all actives have a fitted effect of over 15% in size; also: potency is read from the fitted curve at half-maximal effect)
# Summary of the method: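 HCT-116 cells carrying a stable p53 response element–beta-lactamase reporter were plated, rested 5 h at 37 °C, then exposed to compound in DMSO for 16 h at 37 °C; reporter activity was read as FRET substrate fluorescence after 2 h at room temperature.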
# [2] = biological target: Glucocorticoid receptor (Homo sapiens) (UniProt P04150); assay: qHTS assay to identify small molecule antagonists of the glucocorticoid receptor (GR) signaling pathway (AID 720692; active = well fitted inhibition curve with a large enough effect in the signal ratio in the repeat runs, not every such curve was filed as active; the % refers to the signal ratio; also: potency is read from the fitted curve at half-maximal effect)
# Summary of the method: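 Dexamethasone (5 nM final) stimulated a stably integrated GRE-beta-lactamase reporter in HeLa cells during 18 h co-incubation with compounds; signal was quantified as fluorescence intensity of B/G FRET substrate after 2 h.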
# [3] = biological target: Androgen receptor (Homo sapiens) (UniProt P10275); assay: qHTS assay to identify small molecule antagonists of the androgen receptor (AR) signaling pathway (AID 743035; active = well fitted inhibition curve with a large enough effect in the signal ratio in the repeat runs, not every such curve was filed as active; the % refers to the signal ratio; also: potency is read from the fitted curve at half-maximal effect)
# Summary of the method: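 Using qHTS, AR-UAS-bla GripTite HEK293 cells received compound, then R1881, and were cultured 16 h at 37C/5% CO2 before a 2 h room-temperature LiveBLAzer B/G FRET substrate step and fluorescence measurement.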
# [4] = biological target: Androgen receptor (Homo sapiens) (UniProt P10275); assay: qHTS assay to identify small molecule agonists of the androgen receptor (AR) signaling pathway using the MDA cell line (AID 743040; also: nearly all actives have a fitted effect of over 20% in size; also: potency is read from the fitted curve at half-maximal effect)
# Summary of the method: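 Luminescence from ONE-Glo, read after 30 min at room temperature, reflects MMTV-driven luciferase in MDA-kb2 cells (AR- and GR-responsive). Treatment lasted 16 h at 37C, 0% CO2.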
# [5] = biological target: Androgen receptor (Homo sapiens) (UniProt P10275); assay: qHTS assay to identify small molecule antagonists of the androgen receptor (AR) signaling pathway using the MDA cell line (AID 743042; also: nearly all actives have a fitted effect of over 55% in size; also: potency is read from the fitted curve at half-maximal effect)
# Summary of the method: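 MDA-kb2 cells (human breast carcinoma, stably carrying an MMTV-luciferase reporter responsive to AR and GR) were plated at 3,000 cells/well and preincubated 5 hr at 37C, then given compound plus R1881 agonist for 16 h. ONE-Glo luminescence was read.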
# [6] = biological target: Nuclear receptor subfamily 1 group I member 2 (Rattus norvegicus) (UniProt Q9R1A7); assay: Rat pregnane X receptor (rPXR) activation by small molecules, qHTS assay (AID 1346983); details: rPXR luciferase reporter cells, One-Glo luminescence, 24 h; max activation: hits give high values; also: nearly all actives have a fitted effect of over 20% in size
# Summary of the method: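 Cell-based rPXR luciferase reporter assay, 2,000 cells per well, rested 5hr at 37 C before compound addition in DMSO, then 24 hr at 37 C. One-Glo reagent was added and luminescence read after 30 min at room temperature.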
# [7] = biological target: Estrogen receptor (Homo sapiens) (UniProt P03372); assay: qHTS assay to identify small molecule antagonists of the estrogen receptor alpha (ER-alpha) signaling pathway (AID 743069; active = well fitted curve in the direction sought with a large enough effect in the signal ratio in the repeat runs, not every such curve was filed as active; the % refers to the signal ratio)
# Summary of the method: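 Estradiol-stimulated ER-alpha-UAS-bla HEK293 cells, 18 hr compound exposure at 37C. LiveBLAzer B/G substrate, 2 hr RT, fluorescence read.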
# [8] = biological target: Androgen receptor (Homo sapiens) (UniProt P10275); assay: qHTS assay to identify small molecule agonists of the androgen receptor (AR) signaling pathway (AID 743036; active = well fitted activation curve with a large enough effect in the signal ratio in the repeat runs, with a control signal flat, not every such curve was filed as active; the % refers to the signal ratio; also: potency is read from the fitted curve at half-maximal effect)
# Summary of the method: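 HEK293 cells stably carrying a UAS-driven beta-lactamase reporter (GeneBLAzer AR-UAS-bla-GripTite) were plated at 2,000 cells/well, rested 4 h at 37C, then exposed to compounds in DMSO for 16 h. LiveBLAzer B/G FRET substrate was added for 2 h at room temperature; fluorescence read.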
# Nuclear receptor subfamily 1 group I member 2 (Rattus norvegicus), sequence (Q9R1A7 whole entry, looked up): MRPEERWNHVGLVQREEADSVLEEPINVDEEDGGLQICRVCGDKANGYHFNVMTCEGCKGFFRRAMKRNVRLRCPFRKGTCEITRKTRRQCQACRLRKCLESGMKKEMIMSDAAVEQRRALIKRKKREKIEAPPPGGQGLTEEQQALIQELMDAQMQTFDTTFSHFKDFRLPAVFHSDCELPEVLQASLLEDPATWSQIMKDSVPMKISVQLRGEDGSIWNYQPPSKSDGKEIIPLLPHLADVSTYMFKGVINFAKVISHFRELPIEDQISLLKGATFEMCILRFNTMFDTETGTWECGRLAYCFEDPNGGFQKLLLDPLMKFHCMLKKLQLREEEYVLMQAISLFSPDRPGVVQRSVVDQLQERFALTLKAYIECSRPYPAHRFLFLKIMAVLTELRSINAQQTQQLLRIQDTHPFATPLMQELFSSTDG
# Glucocorticoid receptor (Homo sapiens), sequence (P04150 whole entry, looked up): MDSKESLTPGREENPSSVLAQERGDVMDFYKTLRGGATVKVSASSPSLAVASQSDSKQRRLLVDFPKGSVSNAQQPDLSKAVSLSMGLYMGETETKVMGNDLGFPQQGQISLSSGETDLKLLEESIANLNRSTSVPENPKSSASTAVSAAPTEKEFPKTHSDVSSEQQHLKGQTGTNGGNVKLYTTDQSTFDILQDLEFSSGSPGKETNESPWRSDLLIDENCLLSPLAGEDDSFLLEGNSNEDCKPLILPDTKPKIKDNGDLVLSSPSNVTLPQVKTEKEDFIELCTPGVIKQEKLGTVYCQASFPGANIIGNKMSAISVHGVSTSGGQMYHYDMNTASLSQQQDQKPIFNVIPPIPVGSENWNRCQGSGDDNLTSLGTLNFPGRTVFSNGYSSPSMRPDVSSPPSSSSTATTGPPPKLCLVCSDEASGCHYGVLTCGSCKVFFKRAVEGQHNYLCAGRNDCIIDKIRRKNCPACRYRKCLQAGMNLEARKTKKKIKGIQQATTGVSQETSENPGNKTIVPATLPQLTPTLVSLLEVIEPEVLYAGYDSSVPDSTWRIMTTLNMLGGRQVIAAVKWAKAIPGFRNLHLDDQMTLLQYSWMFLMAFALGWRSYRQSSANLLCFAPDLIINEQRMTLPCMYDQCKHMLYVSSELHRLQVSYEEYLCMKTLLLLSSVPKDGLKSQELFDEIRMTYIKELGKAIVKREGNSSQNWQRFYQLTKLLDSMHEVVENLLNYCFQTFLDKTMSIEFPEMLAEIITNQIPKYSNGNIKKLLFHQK
# Estrogen receptor (Homo sapiens), sequence (P03372 whole entry, looked up): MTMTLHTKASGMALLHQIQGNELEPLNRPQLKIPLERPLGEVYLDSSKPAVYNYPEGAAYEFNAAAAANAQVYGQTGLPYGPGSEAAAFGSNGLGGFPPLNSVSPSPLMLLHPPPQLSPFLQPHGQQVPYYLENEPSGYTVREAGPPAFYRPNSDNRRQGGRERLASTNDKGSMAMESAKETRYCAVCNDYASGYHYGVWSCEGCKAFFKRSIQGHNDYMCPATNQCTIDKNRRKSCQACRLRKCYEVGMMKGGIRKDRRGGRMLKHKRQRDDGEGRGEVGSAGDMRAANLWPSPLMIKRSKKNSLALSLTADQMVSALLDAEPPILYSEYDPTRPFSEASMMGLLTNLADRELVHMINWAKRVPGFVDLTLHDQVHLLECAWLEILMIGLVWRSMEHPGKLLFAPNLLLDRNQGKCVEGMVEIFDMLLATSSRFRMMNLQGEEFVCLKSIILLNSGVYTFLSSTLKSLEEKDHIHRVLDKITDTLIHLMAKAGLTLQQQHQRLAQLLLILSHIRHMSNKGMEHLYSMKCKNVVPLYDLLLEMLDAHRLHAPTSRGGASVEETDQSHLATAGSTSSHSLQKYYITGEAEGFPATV
# Androgen receptor (Homo sapiens), sequence (P10275 whole entry, looked up): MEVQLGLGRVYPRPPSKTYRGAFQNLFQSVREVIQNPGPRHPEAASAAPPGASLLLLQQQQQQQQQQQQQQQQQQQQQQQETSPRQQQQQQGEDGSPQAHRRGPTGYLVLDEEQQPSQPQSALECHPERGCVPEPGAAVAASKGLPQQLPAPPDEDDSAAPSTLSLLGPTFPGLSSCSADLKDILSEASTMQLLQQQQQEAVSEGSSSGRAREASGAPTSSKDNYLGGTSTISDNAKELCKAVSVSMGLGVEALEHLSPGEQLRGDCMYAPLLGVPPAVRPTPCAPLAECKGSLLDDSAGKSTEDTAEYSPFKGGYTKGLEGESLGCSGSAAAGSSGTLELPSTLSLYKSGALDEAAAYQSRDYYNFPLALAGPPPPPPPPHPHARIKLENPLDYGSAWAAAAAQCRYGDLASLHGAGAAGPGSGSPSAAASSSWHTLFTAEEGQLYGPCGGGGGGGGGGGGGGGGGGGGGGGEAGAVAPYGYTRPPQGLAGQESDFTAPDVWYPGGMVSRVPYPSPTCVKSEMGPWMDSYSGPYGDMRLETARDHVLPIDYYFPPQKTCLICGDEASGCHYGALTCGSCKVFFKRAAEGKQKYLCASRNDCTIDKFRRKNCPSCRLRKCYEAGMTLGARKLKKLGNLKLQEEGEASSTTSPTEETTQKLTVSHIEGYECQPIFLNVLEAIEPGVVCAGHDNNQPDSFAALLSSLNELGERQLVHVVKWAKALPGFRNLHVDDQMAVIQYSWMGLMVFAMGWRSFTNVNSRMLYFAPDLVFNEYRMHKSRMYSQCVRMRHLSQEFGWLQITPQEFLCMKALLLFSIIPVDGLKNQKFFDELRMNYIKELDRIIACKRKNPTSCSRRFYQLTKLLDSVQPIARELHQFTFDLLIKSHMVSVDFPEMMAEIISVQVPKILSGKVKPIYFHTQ
smiles,measurement,setting,value
c1cc2c(c(NC3=NCCN3)c1)CCCC2,Potency,[1],inactive
same,Potency,[2],inactive
same,Potency,[3],inactive
same,Potency,[4],inactive
same,Potency,[5],inactive
O=C1C=C2C=C[C@@H]3C[C@@]2(O1)[C@H]1CCCCN31,Potency,[2],4.25 µM (active)
same,max activation,[6],-20.5%
CCOc1ccc2c3c1O[C@H]1[C@@H](O)C=C[C@H]4[C@@H](C2)N(C)CC[C@@]341,Potency,[1],inactive
same,Potency,[2],inactive
same,Potency,[7],inactive
[H+].[H+].[Hg+2].[O-]B([O-])[O-].[c-]1ccccc1,max activation,[6],-22%
CCCCCc1cc(O)c2c(c1)OC(C)(C)[C@@H]1CCC(C)=C[C@@H]21,Potency,[8],inactive
same,Potency,[4],inactive
same,Potency,[5],inactive
same,max activation,[6],-3.2%
C=C[C@H]1CN2CC[C@H]1C[C@@H]2[C@@H](O)c1ccnc2ccccc12,Potency,[2],inactive
same,max activation,[6],-2.95%
Cc1cc(C)cc(C(=O)OC2C[C@H]3CC[C@@H](C2)N3C)c1 (some centres not stated),Potency,[7],inactive
same,max activation,[6],-1.64%
C[C@]12CCC(=O)C=C1C=C[C@@H]1[C@@H]2CC[C@@]2(C)[C@H]1CC[C@@]2(O)CCC(=O)O,Potency,[2],9.1 µM (active)
same,Potency,[3],inactive
same,Potency,[8],3.62 µM (active)
same,Potency,[4],12.7 µM (active)
same,Potency,[5],inactive
same,max activation,[6],4.24%
CN1CCCC(=C(c2cccs2)c2cccs2)C1,Potency,[3],inactive
same,Potency,[8],inactive
same,Potency,[4],inactive
same,Potency,[5],inactive
same,Potency,[7],inactive
same,max activation,[6],-1%
CN(C)[C@H](Cc1ccccc1)c1ccccc1,Potency,[7],inactive
same,max activation,[6],0.224%
CN1c2ccccc2C(NCCCCCCC(=O)O)c2ccc(Cl)cc2S1(=O)=O (configuration not stated),Potency,[7],inactive
same,max activation,[6],-2.51%
CNC1(c2ccccc2Cl)CCCCC1=O (configuration not stated),Potency,[1],inactive
same,Potency,[2],inactive
same,Potency,[7],inactive
same,max activation,[6],-2.7% and 3.43%
CNC(=O)Oc1ccccc1C(=O)Nc1ccccc1,Potency,[2],inactive
same,Potency,[5],inactive
same,Potency,[7],inactive
same,max activation,[6],-3.26%
CN(C)CCCCCCN(C)C (tested in a mixture with another compound),Potency,[2],inactive
same,max activation,[6],-5.32%
C=CCC1(C(C)CCC)C(=O)N=C(S)NC1=O (configuration not stated),Potency,[1],inactive
same,Potency,[2],inactive
same,Potency,[8],inactive
same,Potency,[5],inactive
same,Potency,[7],inactive
same,max activation,[6],-2.22%
C[C@@H](CO)NC(=O)[C@@H]1C=C2c3cccc4[nH]cc(c34)C[C@H]2N(C)C1,Potency,[1],inactive
same,Potency,[2],inactive
same,Potency,[3],inactive
same,Potency,[4],26.6 µM (active)
same,Potency,[5],inactive
CCN1C[C@]2(COC)[C@H](O)C[C@H](OC)[C@@]34[C@@H]5C[C@@]6(O)[C@H](OC(=O)c7ccccc7)[C@@H]5[C@@](OC(C)=O)([C@@H]([C@H](OC)[C@H]23)[C@@H]14)[C@@H](O)[C@@H]6OC,Potency,[7],inactive
same,max activation,[6],-1.75%
c1csc(C2(N3CCCCC3)CCCCC2)c1,Potency,[1],inactive
same,Potency,[7],inactive
same,max activation,[6],-0.931%
Oc1cc[c]([Hg][Cl])cc1,Potency,[1],23.7 µM (active)
same,Potency,[3],19 µM (active)
same,Potency,[5],8.41 µM (active) and 5.96 µM (active)
same,max activation,[6],-21.4%
CCNC(C)Cc1cccc(C(F)(F)F)c1 (configuration not stated),Potency,[2],inactive
same,Potency,[7],inactive
same,max activation,[6],-1.05%
CC(=O)OO,Potency,[1],inactive
same,Potency,[7],inactive
CC(C)(O)[C@@H]1[C@H]2OC(=O)[C@@H]1[C@]1(O)C[C@H]3O[C@]34C(=O)O[C@H]2[C@]14C,Potency,[2],inactive
same,max activation,[6],-2.48%
COc1ccc2c3c1O[C@H]1C(=O)CC[C@H]4[C@@H](C2)N(C)CC[C@]314,Potency,[7],inactive
same,max activation,[6],-2.81%
[S]=[Sb](=[S])[S][Sb](=[S])=[S],Potency,[2],inactive
same,Potency,[7],inactive
same,max activation,[6],-0.774%
C[C@@H](Cc1ccccc1)N(C)C,Potency,[1],inactive
same,Potency,[3],inactive
same,Potency,[8],inactive
same,Potency,[5],inactive
CCN(CC)C(=O)N[C@H]1C[C@@H]2c3cccc4[nH]cc(c34)C[C@H]2N(C)C1,Potency,[1],inactive
same,Potency,[3],inactive
same,Potency,[8],inactive
same,Potency,[5],inactive
same,max activation,[6],-1.74%
CCC1(c2ccccc2)C(=O)NC(=O)N(C(=O)c2ccccc2)C1=O (configuration not stated),Potency,[2],inactive
same,max activation,[6],-3.53%
CCON=O,Potency,[2],inactive
same,Potency,[7],inactive
CN[C@H]1C[C@@H](N)[C@H](O)[C@@H](O[C@@H]2O[C@H](CO)[C@H](O)[C@@H]3OC4(O[C@H]23)O[C@H](C(N)CO)[C@H](O)[C@H](O)[C@H]4O)[C@@H]1O (some centres not stated),Potency,[1],inactive
same,Potency,[7],inactive
